The results in this text go back to PubChem BioAssay (NCATS).

The nature of test [1]: qHTS Assay for Lipid Storage Modulators (AID 1519; calls by dose curve; for activity change, negative = inhibition: % is set by controls: 0 for no effect and ±100 for the full control effect). The note with it: Drosophila S3 cells, BODIPY lipid droplet/cell ratio, laser cytometry, cells loaded with oleic acid. In outline:
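Cells seeded at 5,000 per well were treated with compounds over a concentration series and loaded with oleic acid (400 uM, as added). Lipid droplet fluorescence (488 nm excitation, 500-530 nm channel) was read by laser-scanning cytometry and normalized to 20 uM Triacsin C.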

Test [2] has as its target Alpha-galactosidase A (Homo sapiens) (UniProt P06280). The test is described as follows: Counterscreen for Glucocerebrosidase Inhibitors: qHTS Assay for Human alpha-Galactosidase at pH 4.5 (AID 992). Note: 0% is about no effect. In outline:
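Read-out is 4-methylumbelliferone fluorescence (365 nm excitation, 440 nm emission) after a pH 10 NaOH/glycine stop. Reactions held 2 nM enzyme and 80 uM substrate at pH 4.5 for 20 min at room temperature.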

Test [3] deals with alpha-glucosidase (Oryza sativa, rice) (UniProt Q653V4). The test is described as follows: Counterscreen for Glucocerebrosidase Inhibitors: qHTS Assay for Rice alpha-Glucosidase at pH 5.0 (AID 997).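 Note: 0% = full activity with enzyme and -100% = basal without enzyme.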 The gist of the method: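 Rice alpha-glucosidase (4 nM final) with 400 uM 4-methylumbelliferyl-alpha-D-glucopyranoside in citrate buffer pH 5.0, 20 min at room temperature, stopped at pH 10; fluorescence 365/440 nm, compounds 0.7 nM–77 uM, AC50 from Hill fits.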

The nature of test [4]: Validation of Assay for Modulators of Lamin A Splicing (AID 1459; active = well fitted curve in the direction sought with a large enough effect in the signal ratio; the % refers to the signal ratio;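 note: cells exposed to compound for two days before reading; 0% is about no effect; ratio rise marks activators and ratio drop marks inhibitors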). The gist of the method:
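Splicing correction is reported by an EGFP-containing lamin A minigene in stably transfected S3 HeLa cells, while DsRed2 controls for viability and nonspecific signal. Cells are exposed to compounds for 48 hrs before the GFP over RFP ratio is taken.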

Test [5] has as its target DNA repair nuclease/redox regulator APEX1 (Homo sapiens) (UniProt P27695). The test is described as follows: qHTS Validation Assay for Inhibitors of the Human Apurinic/apyrimidinic Endonuclease 1 (APE1) (AID 1705; note: potency is the fitted concentration of half-maximal effect;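 for activity change, negative = inhibition: TAMRA fluorescence gain over two minutes as APE1 cuts a quenched THF abasic duplex; % is set by controls: 0 for no effect and ±100 for the full control effect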). In outline:
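Endonuclease activity of human APE1 is followed as dequenching when the enzyme incises a tetrahydrofuran abasic site in a short duplex labelled 5'-TAMRA/3'-BHQ-2 (50 nM final), after 15 min enzyme–compound preincubation at room temperature.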
A general note: In qHTS, concentration-response curves come from the screen itself.

Test [6] is described as follows: Counterscreen for APE1 Inhibitors: Fluorescent Dye Displacement Validation Assay (AID 1707).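 Note: plate controls were ThO with dsDNA and no compound for no effect and ThO without dsDNA for full effect.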 The gist of the method:
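ThO 250 nM + dsDNA 50 nM (THF abasic site, 5'-TAMRA), Tris-HCl pH7.5/50mM NaCl/2 mM MgCl2/0.01% Tween-20; compounds pin-transferred; ex 480/em 540 nm endpoint. Neutral = no compound; no-DNA ThO wells = negative control.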
A general note: Counterscreens check selectivity or assay interference.

The nature of test [7]: Cell Viability - LYMP2-025 (AID 976).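 Note: plate controls were DMSO only for no effect and tetraoctylammonium bromide control for full effect.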 The gist of the method:
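Human lymphoblastoid LYMP2-025 cells, 2500/well, exposed 24 h at 37 C in complete medium in 1536-well qHTS. Viability as cellular ATP by CellTiter-Glo luminescence; AC50 from Hill fits of concentration-response data.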

Test [8] in a line: Cell Viability - LYMP2-006 (AID 978). Note: % is set by controls: 0 for no effect and ±100 for the full control effect; nearly all actives have a fitted effect of over 60% in size. In outline:
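Concentration-dependent loss of intracellular ATP in a human lymphoblastoid line after 24 hr treatment at 37 C was measured by CellTiter-Glo luminescence, with AC50 values obtained from standard Hill-equation modelling.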

Test [9] in a line: Cell Viability - LYMP2-007 (AID 979).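 Note: cells exposed to compound for 24 h before reading; 0% = DMSO only and the negative end = 92 µM tetraoctylammonium bromide; nearly all actives have a fitted effect of over 60% in size.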 The gist of the method: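 Human lymphoblastoid LYMP2-007 cells (2500/well) preincubated 5 h at 37 C, then treated 24 h at 37 C in complete medium. Viability by CellTiter-Glo ATP luminescence after 30 min at room temperature; AC50 from Hill fits.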
Test [10] in a line: Cell Viability - LYMP2-008 (AID 980). Note: % is set by controls: 0 for no effect and ±100 for the full control effect; nearly all actives have a fitted effect of over 60% in size. In outline: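 LYMP2-008 lymphoblastoid cells (2500/well) plated 5 h, then treated 24 h at 37 C in complete medium. Viability read as intracellular ATP by CellTiter-Glo luminescence after 30 min at room temperature; AC50 from Hill fits.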
The nature of test [11]: Cell Viability - LYMP2-010 (AID 981). Note: % is set by controls: 0 for no effect and ±100 for the full control effect; nearly all actives have a fitted effect of over 55% in size. The gist of the method: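 Human lymphoblastoid LYMP2-010 cells (2500/well) treated 24 h at 37 C in complete medium; viability read as intracellular ATP by CellTiter-Glo luminescence. AC50 from Hill fits of concentration-response data; tetraoctylammonium bromide positive control.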
Test [12] is described as follows: Cell Viability - LYMP2-012 (AID 982).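 Note: cellular ATP by luciferase luminescence where a drop means cytotoxicity; cells exposed to compound for one day before reading; 0% = DMSO only and full loss = 92 µM tetraoctylammonium bromide; nearly all actives have a fitted effect of over 55% in size.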
Test [13] can be described thus: Cell Viability - LYMP2-014 (AID 983).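 Note: plate controls were DMSO only for no effect and 92 µM tetraoctylammonium bromide for full effect; nearly all actives have a fitted effect of over 50% in size.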 The gist of the method:
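LYMP2-014 human lymphoblastoid cells, 2500/well, treated 24 h at 37 C in complete medium; viability by CellTiter-Glo ATP luminescence after 30 min at room temperature. AC50 from Hill fits of qHTS concentration-response; tetraoctylammonium bromide positive control.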

The nature of test [14]: Cell Viability - LYMP2-016 (AID 984). Note: % is set by controls: 0 for no effect and ±100 for the full control effect; nearly all actives have a fitted effect of over 55% in size. In outline: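 Acute toxicity in a Coriell human lymphoblastoid line is scored as loss of intracellular ATP over 24 h of treatment in complete medium. CellTiter-Glo signal is fitted across concentrations with the Hill equation to give AC50.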
A short description of test [15]: Cell Viability - LYMP2-018 (AID 985).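 Note: compound exposure lasted 24 hr at 37 °C; plate controls were DMSO only for no effect and tetraoctylammonium bromide at 92 µM for full effect; nearly all actives have a fitted effect of over 50% in size.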 The gist of the method: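 Human lymphoblastoid LYMP2-018 cells, 2500/well, settled 5 hr at 37 C then exposed to compound 24 hr at 37 C; intracellular ATP measured by CellTiter-Glo luminescence. AC50 from Hill-equation concentration-response fits.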
The nature of test [16]: Cell Viability - LYMP2-020 (AID 986).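 Note: plate controls were DMSO only for no effect and tetraoctylammonium bromide at 92 µM for full effect; nearly all actives have a fitted effect of over 55% in size.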 In outline:
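Human lymphoblastoid LYMP2-020 cells (2500/well) preincubated 5 h at 37 C, then treated 24 h at 37 C. Viability measured as intracellular ATP by CellTiter-Glo luminescence after 30 min at room temperature; AC50 from Hill fits.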

Test [17] is described as follows: Cell Viability - LYMP2-022 (AID 987). The gist of the method:
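LYMP2-022 lymphoblastoid cells (2500/well, complete medium) were treated with compounds for 24 hours at 37 C; intracellular ATP was then read by CellTiter-Glo luminescence after 30 min at room temperature. AC50 values were derived from Hill-equation fits.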

A short description of test [18]: Cell Viability - LYMP2-024 (AID 988).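 Note: plate controls were DMSO only for no effect and 92 µM tetraoctylammonium bromide for full effect; nearly all actives have a fitted effect of over 60% in size.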 In outline: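 Human lymphoblastoid LYMP2-024 cells (2500/well) rested 5 hr, then treated with compound for 24 hr at 37 C in complete medium. Viability was measured as intracellular ATP by CellTiter-Glo luminescence. AC50 values came from Hill-equation fits.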
Test [19] can be described thus: Cell Viability - LYMP1-002 - Assay at 24 hr (AID 993). Note: % is set by controls: 0 for no effect and ±100 for the full control effect. The gist of the method: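 Human lymphoblastoid LYMP1-002 cells (2500/well) treated 24 h at 37 °C; viability as intracellular ATP by CellTiter-Glo luminescence. Tetraoctylammonium bromide as positive control; AC50 from Hill-equation fits of qHTS concentration-response.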
A short description of test [20]: Cell Viability - LYMP1-002 - Assay at 40 hr (AID 994). The gist of the method:
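LYMP1-002 human lymphoblastoid cells (2500/well, complete medium) were treated with compounds for 40 hr at 37 C. Intracellular ATP was measured by CellTiter-Glo luminescence, and AC50 values came from Hill-equation fits of concentration-response data; tetraoctylammonium bromide was the positive control.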

Where [21] appears, read: measured here: cell count channel max response.
[22] abbreviates: measured here: lipid channel max response.

Several values for one entry are separate records, joined by “and”; a condition that tells them apart may be missing. Identical values can stand only once. Records with an inconclusive call do not appear. Activity calls are given as the source filed them. Unless noted, calls come from the whole dose curve; as a rule, active = well fitted curve in the direction sought with a large enough effect; inconclusive = small, poorly fitted or top-dose-only effect, or another doubt; inactive = no such curve, though single readings can be large; an effect the other way counts as inactive or inconclusive.

Sequence of Alpha-galactosidase A (Homo sapiens) (P06280 whole entry, looked up): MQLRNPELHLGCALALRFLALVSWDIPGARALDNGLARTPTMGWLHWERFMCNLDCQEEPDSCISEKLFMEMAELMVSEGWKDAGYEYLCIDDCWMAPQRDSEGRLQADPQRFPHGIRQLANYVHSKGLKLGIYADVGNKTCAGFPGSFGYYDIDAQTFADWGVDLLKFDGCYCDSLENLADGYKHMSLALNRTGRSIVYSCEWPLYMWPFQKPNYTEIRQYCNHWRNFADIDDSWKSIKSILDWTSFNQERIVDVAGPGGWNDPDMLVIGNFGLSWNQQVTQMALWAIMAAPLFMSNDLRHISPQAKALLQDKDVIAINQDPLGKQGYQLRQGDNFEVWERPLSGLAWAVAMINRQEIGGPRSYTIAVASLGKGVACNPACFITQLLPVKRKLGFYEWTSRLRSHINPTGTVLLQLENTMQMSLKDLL
Sequence of DNA repair nuclease/redox regulator APEX1 (Homo sapiens) (P27695 whole entry, looked up): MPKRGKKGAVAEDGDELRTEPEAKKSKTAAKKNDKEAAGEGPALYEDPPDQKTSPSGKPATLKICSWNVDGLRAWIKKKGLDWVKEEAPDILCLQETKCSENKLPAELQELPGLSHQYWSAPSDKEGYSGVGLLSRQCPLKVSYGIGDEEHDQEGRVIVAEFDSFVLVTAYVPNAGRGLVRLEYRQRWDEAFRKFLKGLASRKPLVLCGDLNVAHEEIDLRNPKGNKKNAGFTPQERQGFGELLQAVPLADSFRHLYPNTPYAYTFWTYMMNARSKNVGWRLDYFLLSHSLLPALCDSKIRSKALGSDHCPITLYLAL

For `CC(=O)OCC(CCn1cnc2cnc(N)nc21)COC(C)=O`, the activity change, negative = inhibition in test [1] (at 57.5 µM (top of the series)) is 8.16% (inactive). The max response stood at 10.2% in test [1] (setting [21]) and 23.5% in [1] (setting [22]).
For `NCCc1cnc[nH]1`, the result in test [2], in test [3] and in test [4] was inactive. In addition, the Potency entry in test [5] and in [6] was “inactive” in each case.
Take `Cc1cc(C(C)(C)C)c(O)c(C)c1CC1=NCCN1`: the call in test [2] and in test [3] was inactive. The activity change, negative = inhibition was -3.48% (inactive) in [1] (at 25.7 µM (top of the series)); -2.77% (inactive) and 10.3% (inactive) in test [1] (at 57.5 µM (top of the series)). The max response in test [1] (setting [21]) was -11.5% and -13.2% and 34.1%; in test [1] (setting [22]) it was -16% and -15.4% and 53.3%. In addition, the Potency result in test [5] and in test [6] was “inactive” in each case.
For the compound `Nc1nnc(-c2cccc(Cl)c2Cl)c(N)n1`, the result in [2], in test [3] and in [4] was inactive. Also, the activity change, negative = inhibition in test [1] (at 57.5 µM (top of the series)) was 1.91% (inactive). The max response came to 18.9% in test [1] (setting [21]) and 20.6% in test [1] (setting [22]). For the same compound, the Potency result in test [5] was “inactive”.
As for `CN(C)C(=N)N=C(N)N`, the activity change, negative = inhibition in test [1] (at 25.7 µM (top of the series)) was 1.15% (inactive); in [1] (at 57.5 µM (top of the series)) it was 9.29% (inactive). Moreover, the max response in test [1] (setting [21]) is 14.6% and 3.67%; in test [1] (setting [22]), 15.2% and 21.7%.
With `CS(=O)(=O)Nc1ccc([N+](=O)[O-])cc1Oc1ccccc1`, the outcome in test [2] and in test [3] was inactive. Moreover, the activity change, negative = inhibition was -1.76% (inactive) in test [1] (at 25.7 µM (top of the series)) and 14.1% (inactive) in test [1] (at 57.5 µM (top of the series)). The max response was 3.21% and 14.6% in [1] (setting [21]); 2.41% and 33.1% in test [1] (setting [22]). Besides, the Potency in test [5] is 39.8 µM (active). The Potency result in test [6] was “inactive”.
Turning to `N[C@@H](Cc1c[nH]c2ccc(O)cc12)C(=O)O`, the outcome in [7], in test [8], in test [9], in test [10], in test [11] and in test [12] was inactive. In addition, the call in [13], in test [14], in [15], in test [16], in test [17] and in test [18] was inactive. Moreover, the compound was called inactive in [2], in test [19], in test [3] and in test [4]. Further, the Potency entry in test [20] and in [5] was “inactive” each time.
As to `CCOC(=O)Nc1ccc(NCc2ccc(F)cc2)nc1N`, the outcome in test [2], in [3] and in [4] was inactive. Moreover, the activity change, negative = inhibition in [1] (at 57.5 µM (top of the series)) is 0.206% (inactive). The max response in test [1] (setting [21]) stood at 49%; in [1] (setting [22]) it was 49.4%. Further, the Potency result in [5] and in [6] was “inactive” each time.
As to `CC(C)NCC(O)c1ccc(O)c(O)c1` (stereo not drawn), the compound was called inactive in test [7], in [8], in [9], in test [10], in test [11] and in [12]. Moreover, the result in test [13], in test [14], in [15], in test [16], in test [17] and in test [18] was inactive. In addition, the call in test [19] and in test [4] was inactive. Also, the Potency entry in test [20] and in [5] was “inactive” in each case. Besides, the activity change, negative = inhibition in [1] (at 57.5 µM (top of the series)) is 4.99% (inactive) and 0.312% (inactive) and 1.86% (inactive). In addition, the max response in [1] (setting [21]) is 14.1% and -2.95% and -6.8%; in test [1] (setting [22]), 18.9% and -2.86% and -5.68%.
For `NC(CO)C(=O)NNCc1ccc(O)c(O)c1O` (stereo not drawn), in test [4], the outcome was inactive. Besides, the activity change, negative = inhibition in [1] (at 57.5 µM (top of the series)) is 13.3% (inactive). Further, the max response in test [1] (setting [21]) is 25.8%; in test [1] (setting [22]), 46.4%. Moreover, the Potency entry in [5] was “inactive”.
Regarding `NC12CC3CC(CC(C3)C1)C2`, the result in test [2] and in [3] was inactive. Moreover, the activity change, negative = inhibition in test [1] (at 25.7 µM (top of the series)) is -3.08% (inactive); in [1] (at 57.5 µM (top of the series)), 3.74% (inactive) and -0.728% (inactive). Also, the max response in test [1] (setting [21]) was 0.387% and 4.41% and -44.8%; in test [1] (setting [22]), -3.12% and 9.04% and -45.9%. For the same compound, the Potency result in test [5] and in test [6] was “inactive” throughout.
